# This is part of a sample that, as a whole, favours compounds with a hit. Of some 83,000 tested, about 20% had one in any assay.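 96-well plates, one dose, 48 hours. Percent growth reported; active if below 10.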 Unmarked numbers belong to inactive results. Activity calls are given as the source filed them.
# Tested on: SK-MEL-28 melanoma
# Test: NCI-60 one-dose screen, 48 h (100 = growth as untreated, 0 = no growth, -100 = all killed)
# Settings: 10 µM unless noted
row,Structure (SMILES),growth
1,CC(=O)CCC(=O)OCc1cc(=O)c(O)co1,98.1%
2,O=C(c1nc2ccccc2[nH]1)C1C(c2ccc(Cl)cc2)C2CC3CCCC[C@H]3N2[C@@]12C(=O)Nc1cc(Cl)ccc12 (some centres undefined),72%
3,COc1cccc(-c2nc3occn3c2-c2ccnc(NCCNS(=O)(=O)c3cccc4ccccc34)n2)c1,115%
4,COc1cc(-c2n/c(=C\c3c(O)[nH]c4ccc(Cl)cc34)cc3c2=Nc2ccccc2-3)ccc1F,1.48% (active)
5,NNC(=O)c1ccc(-n2nc(-c3ccccc3)c3ccccc32)cc1,83.9%
6,O=C1Nc2cc(-c3cccc(O)c3)ccc2/C1=C/c1ccc[nH]1,16.4%
7,COc1cccc(/C=N/NC(=O)c2cnn3c2NC(c2ccccc2)C3)c1Oc1ccccc1 (centres undefined),79.1%
8,S=c1cc(S)c2cc(Br)ccc2[nH]1,98%
9,O=C(NCCc1ccccc1)Nc1ccc2cc3ccc(NC(=O)NCCc4ccccc4)cc3nc2c1,-29.4% (active)
10,CCN(CC)CCCC(C)Nc1cc(O)cc2cccnc12 (centres undefined),122%
11,CCOC(=O)C1=C(C)NC(SCc2cc(=O)oc3ccc(F)cc23)=N[C@@H]1c1cccc2ccccc12,109%
12,COc1ccc(C(=O)c2cc(OC)c(OC)c(OC)c2)cc1O,57.6%
13,CCCOC(=O)N[C@H]1CCc2c(Cl)c(OC)c(OC)c(OC)c2-c2ccc(SC)c(=O)cc21,68.8%
14,Cc1ccc(/C=N/NC(=O)CSc2nc3ccccc3c(=O)n2Cc2ccc(S(N)(=O)=O)cc2)cc1,93.2%
